From PubChem BioAssay (NCATS)
Inconclusive results are not listed. Active and inactive are the calls of the source. Unless noted, the call rests on the fitted dose curve; in most records, active means well fitted curve in either direction with a large enough effect (not every such curve was filed as active); inconclusive means small, poorly fitted or top-dose-only effect, or another doubt; inactive means flat fitted curve, though single readings scatter. Residues, ends and D or L forms follow the SMILES beside them.

System: not listed separately
Assay: Stat Signaling Pathway (AID 446);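 further: ME-180 cervical cancer cells given 40 pM IL-6 alongside compound; SIE-controlled beta-lactamase reporter measured as 460/530 nm FRET emission ratio; on the % scale 0 is the no-effect control and ±100 the full control effect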
Conditions: ME-180 SIE beta-lactamase reporter, IL-6 stimulated, 5 h; at 7.69 µM (top of the series) unless noted
Outline: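 Screening format detects activators and inhibitors alike: ME-180 SIE-bla cells stimulated at 40 pM IL-6 for 5 hrs with compound, then dual-emission beta-lactamase read at 405 nm excitation.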

activity, negative = inhibition, inactive:
O=C(O)c1cc(-c2ccc3cc4c(cc3c2)OCO4)nc2ccccc12 -8.03%
c1cc(NNc2cccc(-c3nn[nH]n3)c2)cc(-c2nn[nH]n2)c1 2.5%
O=C(O)c1ccc(OCc2ccccc2)c(Cl)c1 6.68%
Oc1ccc(Cl)cc1C=Nc1cnc2ccccc2c1 -10.7%
N[C@H]1[C@@H](C(=O)O)[C@H]2C=C[C@H]1C2 7.88%
Cc1ccc(S(=O)(=O)Oc2cc(N)c3c(n2)CCC3)cc1 -5.99%
CN(C)CCCNc1ncnc2nc[nH]c12 3.41%
CCc1c(O)c2c(c(O)c1C(C)=O)C(=O)c1c(cc(O)c(C(=O)O)c1C(=O)O)C2=O 5.45%
CC1(C)[C@@H]2CC[C@]1(C)[C@@H](OC(=O)/C=C\c1ccccc1)C2 21.7%
CCCCN(c1ccccc1)c1ncnc2c1cnn2C 5.06%
C[C@H](Br)C(=O)c1ccc2cc(Br)c3ccccc3c2c1 -2.19%
NCC(=O)NC1(C(=O)O)CCCC1 (HELM PEPTIDE1{G.[O=C(O)C1(N[*:1])CCCC1]}$$$$V2.0) 12.2%
COc1ccc([C@H](O)c2ccccn2)cc1 9.75%
Cn1c(=O)c2c(ncn2CN2CCN(Cn3cnc4c3c(=O)n(C)c(=O)n4C)CC2)n(C)c1=O 2.15%
CSc1ncnc2c1ncn2[C@@H]1O[C@@H](CO)[C@H](O)O[C@@H]1O 22.9%
CC(C)[C@@H](C)/C=C\[C@@H](C)[C@@H]1CC[C@H]2C3=CC=C4C[C@@H](O)CC[C@]4(C)[C@H]3CC[C@]21C -5.31%
Nc1nc(N)c2[nH]cnc2n1 (tested in a mixture with another compound) 4.45%
[O-][N+]1(CC[N+]2([O-])CCCCC2)CCCCC1 -8.8%
C[N+](C)(N)Cc1csc(-c2ccc(Cl)cc2)n1 0.559%
O=C(O)c1nn(-c2ccc(Cl)cc2)c2c1C(=O)c1ccccc1C2=O 2.2%
O=C(O)[C@@H]1[C@@H](C(=O)Nc2ccccc2)[C@@H]2C=C[C@@H]1O2 -5.22%
Nc1ccc(N=Nc2c(S(=O)(=O)O)cc3ccccc3c2S(=O)(=O)O)cc1 6.7%
NC[C@H]1O[C@H](n2cnc3c(N)ncnc32)C[C@@H]1O 9.05%
O=C(O)C(Cc1ccccc1-c1ccccc1)C(=O)O -0.388%
O=P(O)(O)O[C@@H]1O[C@H](CO)[C@@H](O)[C@H](O)[C@@H]1O 6.12%
O=C(O)[C@@H]1[C@@H](C(=O)NCc2cccnc2)[C@@H]2C=C[C@@H]1O2 0.333%
N=C(N)SCc1cccc(-c2nc3ccccc3c(=O)o2)c1 2.22%
O=c1cc(CF)[nH]c(=S)[nH]1 13.4%
Cc1cc2sc(C)[n+](CCCOS(=O)(=O)O)c2cc1C 1%
C/C(=C\c1ccc(Cl)cc1)C(C)(C)C(=O)O -7.44%
Cc1cc(=O)oc2c(OS(C)(=O)=O)c(OS(C)(=O)=O)ccc12 4.16%
[O-][N+](CCO)(CCO)c1ncnc2nc[nH]c12 -1.19%
O=C(O)[C@@H]1Cc2c([nH]c3ccccc23)[C@@H](CCCCO)N1 -0.601%
c1ccc(CCNc2ccccn2)nc1 -1.9%
NC(N)=N/N=C\c1ccc(C2CCNCC2)cc1 0.317%
Cc1ccc(S(=O)(=O)NC(=O)OC23COCN2COC3)cc1 15.3%
N[C@@H](CSCc1ccccc1)C(=O)O -2.8%
O=S(=O)(O)[C@@H](CO)c1ccccc1 (tested in a mixture with another compound) -7.29%
CCN(CC)C[C@@H](O)c1ccc2ccc3ccccc3c2c1 13.3%
COc1cc(N=C(N)N=C(N)N)c2ncccc2c1 -1.33%

Target: Glucocorticoid receptor (Homo sapiens) (UniProt P04150)
Assay: GR-GFP Redistribution (AID 450;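 active means compounds whose dose series gives a full or clear partial fitted curve of increased nuclear translocation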; further: potency means the concentration at half of the fitted maximal effect)
Conditions: U2OS GR-GFP nuclear translocation, laser cytometry, 2 h

Sequence of Glucocorticoid receptor (Homo sapiens) (P04150 whole entry, looked up): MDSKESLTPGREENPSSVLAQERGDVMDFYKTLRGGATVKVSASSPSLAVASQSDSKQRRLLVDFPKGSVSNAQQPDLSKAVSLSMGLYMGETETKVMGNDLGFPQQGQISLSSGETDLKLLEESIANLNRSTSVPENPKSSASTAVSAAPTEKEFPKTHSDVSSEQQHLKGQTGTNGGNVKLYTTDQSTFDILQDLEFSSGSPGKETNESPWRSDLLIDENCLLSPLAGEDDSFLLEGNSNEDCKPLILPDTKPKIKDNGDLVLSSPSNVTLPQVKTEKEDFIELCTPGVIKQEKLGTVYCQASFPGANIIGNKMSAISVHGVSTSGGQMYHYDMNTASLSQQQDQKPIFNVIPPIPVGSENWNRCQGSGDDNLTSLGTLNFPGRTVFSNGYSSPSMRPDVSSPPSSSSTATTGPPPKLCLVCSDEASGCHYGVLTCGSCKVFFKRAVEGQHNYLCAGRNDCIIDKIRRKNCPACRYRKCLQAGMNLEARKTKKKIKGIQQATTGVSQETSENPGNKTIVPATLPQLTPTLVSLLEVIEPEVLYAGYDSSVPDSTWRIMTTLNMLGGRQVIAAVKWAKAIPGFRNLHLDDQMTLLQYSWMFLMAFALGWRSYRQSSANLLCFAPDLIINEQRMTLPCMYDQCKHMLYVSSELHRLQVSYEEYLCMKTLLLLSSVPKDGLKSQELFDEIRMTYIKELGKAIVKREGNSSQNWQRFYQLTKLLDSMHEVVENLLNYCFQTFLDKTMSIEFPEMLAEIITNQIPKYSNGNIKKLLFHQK

Potency, inactive:
O=C(O)c1cc(-c2ccc3cc4c(cc3c2)OCO4)nc2ccccc12 > 46 µM
c1cc(NNc2cccc(-c3nn[nH]n3)c2)cc(-c2nn[nH]n2)c1 > 46 µM
O=C(O)c1ccc(OCc2ccccc2)c(Cl)c1 > 46 µM
Oc1ccc(Cl)cc1C=Nc1cnc2ccccc2c1 > 46 µM
N[C@H]1[C@@H](C(=O)O)[C@H]2C=C[C@H]1C2 > 46 µM
Cc1ccc(S(=O)(=O)Oc2cc(N)c3c(n2)CCC3)cc1 > 46 µM
CN(C)CCCNc1ncnc2nc[nH]c12 > 46 µM
CCc1c(O)c2c(c(O)c1C(C)=O)C(=O)c1c(cc(O)c(C(=O)O)c1C(=O)O)C2=O > 46 µM
CC1(C)[C@@H]2CC[C@]1(C)[C@@H](OC(=O)/C=C\c1ccccc1)C2 > 46 µM
CCCCN(c1ccccc1)c1ncnc2c1cnn2C > 46 µM
C[C@H](Br)C(=O)c1ccc2cc(Br)c3ccccc3c2c1 > 46 µM
NCC(=O)NC1(C(=O)O)CCCC1 (HELM PEPTIDE1{G.[O=C(O)C1(N[*:1])CCCC1]}$$$$V2.0) > 46 µM
COc1ccc([C@H](O)c2ccccn2)cc1 > 46 µM
Cn1c(=O)c2c(ncn2CN2CCN(Cn3cnc4c3c(=O)n(C)c(=O)n4C)CC2)n(C)c1=O > 46 µM
CSc1ncnc2c1ncn2[C@@H]1O[C@@H](CO)[C@H](O)O[C@@H]1O > 46 µM
CC(C)[C@@H](C)/C=C\[C@@H](C)[C@@H]1CC[C@H]2C3=CC=C4C[C@@H](O)CC[C@]4(C)[C@H]3CC[C@]21C > 46 µM
Nc1nc(N)c2[nH]cnc2n1 (tested in a mixture with another compound) > 46 µM
[O-][N+]1(CC[N+]2([O-])CCCCC2)CCCCC1 > 46 µM
C[N+](C)(N)Cc1csc(-c2ccc(Cl)cc2)n1 > 46 µM
O=C(O)c1nn(-c2ccc(Cl)cc2)c2c1C(=O)c1ccccc1C2=O > 46 µM
O=C(O)[C@@H]1[C@@H](C(=O)Nc2ccccc2)[C@@H]2C=C[C@@H]1O2 > 46 µM
Nc1ccc(N=Nc2c(S(=O)(=O)O)cc3ccccc3c2S(=O)(=O)O)cc1 > 46 µM
NC[C@H]1O[C@H](n2cnc3c(N)ncnc32)C[C@@H]1O > 46 µM
O=C(O)C(Cc1ccccc1-c1ccccc1)C(=O)O > 46 µM
O=P(O)(O)O[C@@H]1O[C@H](CO)[C@@H](O)[C@H](O)[C@@H]1O > 46 µM
O=C(O)[C@@H]1[C@@H](C(=O)NCc2cccnc2)[C@@H]2C=C[C@@H]1O2 > 46 µM
N=C(N)SCc1cccc(-c2nc3ccccc3c(=O)o2)c1 > 46 µM
O=c1cc(CF)[nH]c(=S)[nH]1 > 46 µM
Cc1cc2sc(C)[n+](CCCOS(=O)(=O)O)c2cc1C > 46 µM
C/C(=C\c1ccc(Cl)cc1)C(C)(C)C(=O)O > 46 µM
Cc1cc(=O)oc2c(OS(C)(=O)=O)c(OS(C)(=O)=O)ccc12 > 46 µM
[O-][N+](CCO)(CCO)c1ncnc2nc[nH]c12 > 46 µM
O=C(O)[C@@H]1Cc2c([nH]c3ccccc23)[C@@H](CCCCO)N1 > 46 µM
c1ccc(CCNc2ccccn2)nc1 > 46 µM
NC(N)=N/N=C\c1ccc(C2CCNCC2)cc1 > 46 µM
Cc1ccc(S(=O)(=O)NC(=O)OC23COCN2COC3)cc1 > 46 µM
N[C@@H](CSCc1ccccc1)C(=O)O > 46 µM
O=S(=O)(O)[C@@H](CO)c1ccccc1 (tested in a mixture with another compound) > 46 µM
CCN(CC)C[C@@H](O)c1ccc2ccc3ccccc3c2c1 > 46 µM
COc1cc(N=C(N)N=C(N)N)c2ncccc2c1 > 46 µM
